Screens from PubChem BioAssay.
Tb PYK inh – qHTS of Trypanosoma Brucei Inhibitors; AID 624173, 2012; TbPYK enzyme, Kinase-Glo Plus ATP luminescence, 45 min; 410,000 tested, 0.12% active; Potency, µM (highest dose often 76.8 µM), for the others: at the top dose activity, negative = inhibition, usual class: inhibitors; pyruvate kinase (Trypanosoma brucei), Q57TT1; also: potency is read from the fitted curve at half-maximal effect; % is scaled to controls: 0 for no effect and ±100 for the full control effect; nearly all actives have a fitted effect of over 50% in size
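In this concentration-response screen, enzyme-free wells defined baseline while DMSO plates tracked drift. Each reaction combined TbPYK, substrate, compound and 130 uM ADP for 45 min at room temperature. Kinase-Glo Plus luminescence gave the signal.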
Shiga inhibitor – A qHTS for Small Molecule Inhibitors of Shiga Toxin; Vero cells, Shiga toxin protein synthesis inhibition reporter; inhibition, % at 38.7 µM; 290,000 tested, 9.2% active; in the data active = inhibition mostly above about 28%, no sharp cut-off; inactive = mostly below about 43%; also: 0% is about no effect
RE007 growth inh – qHTS Assay for Inhibitors of the HIV-1 protein Vpr. S. pombe RE007 Vpr strain, BacTiter-Glo ATP luminescence, 24 h. 360,000 tested, 0.21% active. AID 651644, 2012. Potency, µM (top dose mostly 92.2 µM), for the others: top-dose activity change, negative = less growth, most hits filed as inhibitors; active = well fitted falling curve with a large enough effect; inconclusive = small, poorly fitted or top-dose-only effect; inactive = no such curve, though single readings can be large or run the other way; also: potency is read from the fitted curve at half-maximal effect; % is scaled to controls: 0 for no effect and ±100 for the full control effect; nearly all actives have a fitted effect of over 50% in size
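Fission yeast RE007 carrying one integrated HIV-1 vpr copy, seeded at OD 0.01 in PMG+AL medium with 23 nL pinned compound. Grown 24 h at 30 degrees; viability read by BacTiter-Glo luminescence after 5 min.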
CHX counter – Cycloheximide Counterscreen for Small Molecule Inhibitors of Shiga Toxin; cell reporter, cycloheximide protein synthesis inhibition counterscreen; max response, %; 300,000 tested, 12% active; in the data active = max response mostly above about 13%, no sharp cut-off; inactive = mostly below about 14%; also: read at 38.3 µM for the half of the compounds with a filed dose; 0% is about no effect
Giardia FBPA inh – qHTS Assay for Inhibitors of Fructose-1,6-bisphosphate Aldolase from Giardia Lamblia | 290,000 tested, 0.71% active | purified Giardia FBPA | Potency, µM (titrated, usually from 59.6 µM), without a hit: top-dose activity, negative = inhibition, actives largely listed as inhibitors | A8B2U2 | AID 2451, 2010; also: potency is read from the fitted curve at half-maximal effect; % is scaled to controls: 0 for no effect and ±100 for the full control effect; nearly all actives have a fitted effect of over 55% in size
Target sequence (A8B2U2 whole entry, looked up): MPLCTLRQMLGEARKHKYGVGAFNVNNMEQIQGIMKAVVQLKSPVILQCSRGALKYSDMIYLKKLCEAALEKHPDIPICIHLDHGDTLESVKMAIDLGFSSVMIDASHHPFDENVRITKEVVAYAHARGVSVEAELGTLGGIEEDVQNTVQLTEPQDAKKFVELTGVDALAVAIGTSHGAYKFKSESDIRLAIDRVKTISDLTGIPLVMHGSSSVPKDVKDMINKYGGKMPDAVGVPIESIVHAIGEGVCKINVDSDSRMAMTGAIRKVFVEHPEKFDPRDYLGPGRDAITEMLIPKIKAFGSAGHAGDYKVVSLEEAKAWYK
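Giardia FBPA (40 nM reagent) was preincubated 10 min at RT with compound (up to 57.5 uM final), then substrate plus GAPDH/TPI/NAD/arsenate coupling system with diaphorase/resazurin was added; resorufin fluorescence (525/598 nm) was read after 20 min.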
LmPK inh – qHTS Assay for Inhibitors of Leishmania Mexicana Pyruvate Kinase (LmPK). Potency, µM (series often up to 57.5 µM), without a hit: at the highest dose activity change, negative = inhibition, hits mostly inhibitors. purified LmPK, Kinase-Glo ATP luminescence, 1 h. 290,000 tested, 0.37% active; also: potency is read from the fitted curve at half-maximal effect; % is scaled to controls: 0 for no effect and ±100 for the full control effect
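ATP generated from ADP (0.1 mM) and PEP (0.5 mM) by 0.1 nM LmPK over 1 h at room temperature (pH 7.2 imidazole buffer) was detected by coupled luciferase luminescence. Values were normalized to uninhibited and no-enzyme wells.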
Active calls of the source: *; ? = inconclusive; / = no result shown; + = active, no number; [ ] = dose if it differs, or a comment. The full list was thinned out, with hits kept by preference. Unless noted, calls follow the shape of the dose curve; as a rule, active = well fitted curve in the direction sought with a large enough effect; inconclusive = small, poorly fitted or top-dose-only effect, or another doubt; inactive = no such curve, though single readings can be large; an effect the other way counts as inactive or inconclusive.

SMILES	Tb PYK inh	Shiga inhibitor	RE007 growth inh	CHX counter	Giardia FBPA inh	LmPK inh
COc1ccc(Cc2nc3ccc(C(=O)NC(C)C)cc3o2)cc1	-5.2%	/	21.5%	/	/	/
Cc1ccc(C2(C)NC(=O)N(CC(=O)NCc3ccccc3Cl)C2=O)cc1 (centres undefined)	2.3%	1.7	0.3%	11.6*	8.6%	-0.5%
Cc1ccc(NC(=O)N2C(=O)C3(OCCO3)c3ccccc32)cc1	-1.5%	92.9*	9.0%	43.5*	-9.0%	-0.5%
CC1CC2CCC(O2)C(C)C(=O)OC(C)CC2CCC(O2)C(C)C(=O)OC(C)CC2CCC(O2)C(C)C(=O)OC(C)CC2CCC(O2)C(C)C(=O)O1 (centres undefined)	/	11.5	/	8.0	-0.3%	/
O=C(CCc1nnc2n(Cc3ccccc3Cl)c(=O)c3ccccc3n12)Nc1ccccc1	-1.2%	/	/	/	/	/
O=C(NCc1ccccn1)c1ccco1	5.0%	8.2	-3.8%	4.0	-2.2%	-2.8%
O=C(NCc1cc(F)ccc1F)C1CCC(=O)N(C2CCCCCC2)C1 (centres undefined)	-1.1%	86.0*	1.3%	34.8*	/	-10.1%
O=S(=O)(c1c(F)cccc1F)N1CCN(S(=O)(=O)c2c(F)cccc2F)CC1	/	-9.1	/	0.3	/	/
COc1ccc(NC(=O)c2oc3ccccc3c2NC(=O)C2CC2)cc1OC	-1.6%	34.2	5.3%	6.6	-9.9%	0.8%
O=C(Nc1ccc(Br)cc1F)c1ccc2nsnc2c1	?	62.1*	4.7%	32.7*	-4.0%	1.4%
Cc1ccc(NC(=O)Cn2c(=O)n(Cc3ccco3)c(=O)c3sc4ccccc4c32)cc1C	-11.5%	/	/	/	/	/
c1ccc(CSc2snnc2-c2ccccc2)cc1	4.0%	41.5*	-10.9%	44.2*	4.0%	4.4%
Cc1ccsc1C(=O)N/N=C/c1ccc2c(c1)OCO2	?	77.7*	?	41.9*	0.6%	11.2µM*
Cc1ccc(CCNC(=O)C2CCN(S(=O)(=O)c3ccc4c(ccn4C)c3)CC2)cc1	0.7%	/	/	/	/	/
c1ccc(SCc2nc(-c3ccccn3)no2)cc1	-5.4%	39.5*	0.0%	58.4*	-5.3%	-3.0%
CC(=O)Nc1ccc(NC(=O)C2CCN(c3c(NC(C)=O)c(C)nn3-c3ccccc3)CC2)cc1	-2.5%	/	/	/	/	/
O=[N+]([O-])c1ccc(NC(=S)N2CCCC2)cc1	-3.5%	17.1	-11.0%	-1.0	-10.2%	-1.4%
Cc1ccc(C)c(OCc2nc(-c3cccnc3)no2)c1	2.7%	30.0	8.4%	9.9	-2.0%	-0.1%
Nc1ccc(Nc2nc(-c3ccncc3)cs2)cc1	-4.7%	62.0	-7.2%	34.0*	1.4%	-7.6%
CCOc1ccccc1CNCc1c(C(=O)O)c(C)n(Cc2ccc(Cl)cc2)c1C	-15.0%	/	/	/	/	/
COc1cccc(C(=O)Nc2ccc3c(c2)OCO3)c1OC	-2.1%	89.3*	-11.3%	47.8*	2.9%	-8.3%
O=C(NCC12CC3CC(CC(C3)C1)C2)c1nn2cccnc2c1Cl	-0.8%	-6.6	13.8%	-1.4	12.0%	7.4%
CCOc1ccc(/C=N/NC(=O)c2ccc(CSc3nc4ccccc4[nH]3)cc2)cc1	-1.8%	43.3*	7.3%	20.7*	0.7%	-1.6%
Cc1cc(Cl)ccc1OCC(=O)NC1CCCC1	0.0%	36.7	-1.8%	34.4*	-0.1%	10.7%
CCCC1CC(C(=O)N[C@H](C(C)O)C2OC(SC)[C@@H](O)C(O)C2O)N(C)C1 (some centres undefined)	/	/	/	/	1.9%	/
SMILES	Tb PYK inh	Shiga inhibitor	RE007 growth inh	CHX counter	Giardia FBPA inh	LmPK inh
C=CCc1ccc(OC(=O)NC2CCCCC2)c(OC)c1	-1.8%	71.4*	19.3%	28.5*	4.2%	6.3%
Fc1ccc(Nc2nc(-c3ccncc3)cs2)cc1	-0.2%	80.0*	-14.2%	38.8*	0.6%	-0.1%
O=C(Nc1ccccc1Cl)NC1CCCCCCC1	2.3%	57.5*	11.4%	39.7*	/	0.8%
COc1cc(NS(=O)(=O)c2ccc([N+](=O)[O-])cc2)c2ncccc2c1	/	-10.8	/	5.4	17.7µM*	/
Cn1c(C(=O)NCc2ccc(F)cc2)cc2c(=O)n(C)c3ccccc3c21	1.9%	/	/	/	/	/
O=C(c1ccco1)n1nc(-c2ccc(Cl)cc2)nc1NCc1ccco1	/	37.7	0.9%[3.69 µM]	1.6	-3.4%	3.4%
COc1ccc(NC(=O)Nc2ccccc2SC)c(OC)c1	-11.5%	29.0	-21.9%	-1.4	-2.4%	-1.3%
O=C(Nc1ccc(O)cc1)c1c(O)c2c([nH]c1=O)CCCC2	-0.4%	146.2*	-11.1%	44.4*	-0.4%	7.2%
CCN(CC)C(=O)CSc1nnc2[nH]c(=O)cc(C)n12	-0.6%	/	/	/	/	/
CCN(CC)CCCNC(=O)c1nn(C)c2c1CS(=O)(=O)c1ccccc1-2	1.1%	/	/	/	/	/
Cc1ccc2nc(-c3ccccn3)oc2c1	-25.0%	30.9	?	30.3	-4.4%	15.8µM*
Cc1oc2cc3c(C(=O)N4CCCCC4)c(C)oc3cc2c1C(=O)N1CCCCC1	1.6%	72.9	-0.6%	53.4*	-2.8%	5.9%
COC(=O)[C@@H]1C[C@H]1[C@@H](NS(=O)(=O)c1ccc2ccccc2c1)c1ccccc1	/	/	/	/	-1.9%	/
CCc1ccccc1NC(=O)C(=O)NCCc1sc(-c2cccc(C)c2)nc1C	6.2%	/	/	/	/	/
CC1(C)C(=O)Nc2ccccc2N1C(=O)CSc1nc(-c2ccccc2)cs1	-15.4%	29.4	4.0%	16.3*	-1.2%	-2.4%
COc1ccc(/C=N/OC(=O)Nc2ccccc2)cc1[N+](=O)[O-]	4.0%	+	-12.6%	33.4*	9.9%	-11.5%
CCCN(C(=O)Cn1cnc2onc(-c3ccc(F)cc3)c2c1=O)c1cccc(Cl)c1	2.2%	/	/	/	/	/
COCCN1CCc2[nH]c(=S)[nH]c(=O)c2C1	-6.4%	21.9	30.9%	-3.1	?	-0.5%
COc1ccc(Cc2nc(-c3ccccn3)no2)cc1	-2.1%	28.6	10.8%	41.1*	0.4%	-6.0%
CC(O)CN(Cc1cccc(Cl)c1)CC(C)O (centres undefined)	16.4%	-2.4	-2.4%	-6.3	-13.5%	-12.0%
CNC(=O)C1(C)C=CCN1C(=O)OC (centres undefined)	/	/	/	/	3.9%	/
COc1ccc(CNc2nc(NCc3ccc(OC)cc3)n(C(=O)c3ccccc3[N+](=O)[O-])n2)cc1	-0.6%	75.2*	-19.3%	25.9*	-17.6%	-4.4%
O=C(Nc1ccccc1)C(=O)c1c[nH]c2ccccc12	-3.9%	67.1*	-10.6%	30.8*	0.2%	-1.2%
